Laboratory results from ChEMBL document CHEMBL3988442, “University of Dundee, Small-Polar-MMV Screening Library” (2021).

Columns and labels:
[1] = molecular target: T1, Aspartate--tRNA(Asp/Asn) ligase (Mycobacterium tuberculosis (strain ATCC 25618 / H37Rv)) (UniProt P9WFW3); assay: Assay for Asp RNA synthetase-1 from Mycobacterium tuberculosis; format: functional; parameters: scale not given: direction of the effect not stated beside the values; conditions: 30 µM; note: in the data most compounds retested in dose-response had high values
T1 sequence (whole entry): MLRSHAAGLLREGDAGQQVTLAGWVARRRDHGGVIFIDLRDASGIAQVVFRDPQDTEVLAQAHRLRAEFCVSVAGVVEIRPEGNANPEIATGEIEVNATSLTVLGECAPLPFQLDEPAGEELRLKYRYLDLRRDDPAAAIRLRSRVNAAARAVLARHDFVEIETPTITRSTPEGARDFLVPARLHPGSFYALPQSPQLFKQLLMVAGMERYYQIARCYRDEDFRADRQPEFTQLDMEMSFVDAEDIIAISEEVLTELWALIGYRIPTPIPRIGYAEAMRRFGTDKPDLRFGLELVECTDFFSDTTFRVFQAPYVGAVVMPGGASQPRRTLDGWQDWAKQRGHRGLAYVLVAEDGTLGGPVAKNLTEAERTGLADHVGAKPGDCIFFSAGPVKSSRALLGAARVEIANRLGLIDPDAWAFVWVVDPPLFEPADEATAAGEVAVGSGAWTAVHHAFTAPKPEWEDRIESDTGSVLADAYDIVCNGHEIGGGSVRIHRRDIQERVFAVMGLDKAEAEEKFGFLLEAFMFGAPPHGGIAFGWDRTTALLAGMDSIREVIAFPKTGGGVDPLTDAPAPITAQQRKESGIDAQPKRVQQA

[2] = molecular target: Shiga toxin 2 (Escherichia coli O157:H7) (UniProt P09385+P09386); assay: E. coli 0.157:H7 Shiga Toxin SOP - stx2 screening assay; format: functional; parameters: scale not given: direction of the effect not stated beside the values; conditions: 30 µM

SMILES	Percent Effect [1] [%]	Percent Effect [2] [%]
CCOCC1CC2(CCN(C(=O)c3ccccc3F)CC2)CO1 (centres undefined)	3.1	5.12
Cc1ccc(CN2CCC(F)(F)C3(CCN(c4cnccn4)C3)C2)o1 (centres undefined)	5.56	-6.62
COc1nn(C)c2c1CCCN(C(=O)c1ccccc1)C2	-0.268	-9.13
Cc1cc(C)n(C2CCCN(C(=O)COCC(F)(F)F)C2)n1 (centres undefined)	-4.61	-2.74
CCOC(CC)C(=O)NCc1ccnc(Oc2ccc(F)cc2)c1 (centres undefined)	0.301	5.28
O=c1cc2c(nn1CN1CCN(c3ccccc3)CC1)CCC2	6.3	-14
O=C(c1cccnc1N1CCOCC1)N1CCCC(n2ccnc2)C1 (centres undefined)	-4.5	31.6
CCc1ccc(S(=O)(=O)Nc2cc(C(=O)O)c(F)cc2F)s1	-4.19	-16.1
O=C1CCC2(CCCN(c3ncc(F)cn3)CC2)N1CC1CC1 (centres undefined)	-1.91	-3.81
O=C(CCN1C(=O)CCC1=O)Nc1cnn(-c2ccccc2Cl)c1	2.85	1.3
COCCOc1ncccc1CNCc1c(C)nn(C)c1N(C)C	-5.91	7.43
COc1cccc(CN(C)C(=O)Nc2ccc3c(c2)OCCO3)c1	16.5	-9.02
CCC(=O)NC1CCN(c2cccc(CC)c2)CC1	1.79	5.5
CCc1n[nH]c(C2CN(CCc3ccncc3)CCO2)n1 (centres undefined)	-1.5	11.6
Cc1cnn(CC2CCCN2C(=O)CCc2c(C)noc2Cl)c1 (centres undefined)	2.73	-4.86
COc1ccc(CCN2CCCC(Cn3nc(C)nc3C)C2)cc1 (centres undefined)	-3.48	-52.1
CCc1c(C)nc2n(c1=O)CC(C(=O)Nc1ccccc1F)CS2 (centres undefined)	-3.83	-4.39
O=C1C[C@H]2[C@@H](CCN2C(=O)Cc2cccs2)N1Cc1cccnc1	-2.94	-6.22
Cc1cc(C)c(CNC(=O)NCC(O)COc2ccccc2)c(=O)[nH]1 (centres undefined)	4.61	27.6
CCN(CC(=O)NC)S(=O)(=O)N1CCCCCC1	1.14	6.63
Cn1cc(CN2CCc3c(nc(-c4ccccn4)[nH]c3=O)C2)cn1	-3.63	-0.78
CCOCC1CN(Cc2ccoc2)Cc2ncn(CC3CC3)c21 (centres undefined)	0.605	-8.58
O=C(NCCCNC(=O)c1cccc(O)c1)NCc1ccccc1F	-5.63	-41.9
CC(N(C)Cc1nc2c(cnn2C)c(=O)[nH]1)C(C)(C)C (centres undefined)	5.45	28.9

SMILES	Percent Effect [1] [%]	Percent Effect [2] [%]
CN1CCN(C(=O)c2cncc(CC3CCCN(C)C3)c2)CC1 (centres undefined)	-1.68	-19.2
CC(C)NC(=O)N1CCc2ncc(CN3CCOCC3)n2CC1	3.1	0.463
Cc1ccccc1OCCC(=O)N1CCCC(n2cncn2)C1 (centres undefined)	-3.32	2.85
Cn1ncc2c1NC(=O)CC2c1ccc(O)cc1 (centres undefined)	0.0331	-13.8
COc1cccc(COCC(O)CN2CC(n3cccn3)C2)c1 (centres undefined)	-2.41	16.5
O=C(c1ccn(-c2cccc(F)c2)n1)N1CCCC(n2cccn2)C1 (centres undefined)	-2.68	1.81
O=C(N[C@@H]1CN(Cc2ccsc2)[C@@H]2CCCO[C@@H]21)C1CC1	-0.611	-18.9
COc1c(C)cnc(CN2CCC(N(C)C(C)C(N)=O)CC2)c1C (centres undefined)	-3.49	-5
CCOCCCn1c(NC(=O)c2ccc(C)nc2)nc2ccccc21	-3.79	14.9
Cn1ccnc1CN1CCN(CC(=O)NCC(F)(F)F)CC1	1.97	18.6
O=C([C@H]1CCCO1)N1CCCC2(CCN(Cc3ccncc3)C2=O)C1 (some centres undefined)	3.8	-9.24
COc1ccc2cc(C(=O)N3CCCCC3CC(N)=O)[nH]c2c1 (centres undefined)	-1.12	4.87
Cc1nc(CN2CCCN(C(=O)C(C)OCC3CC3)CC2)cs1 (centres undefined)	-3.97	-12.8
CCOc1ccccc1-c1noc(CN2CCCC(O)C2)n1 (centres undefined)	-5.33	2.11
CN1N=C(C(=O)NCc2ccc3c(c2)CCCN3C)CCC1=O	-4.96	-42.9
CC1CCc2nc(O)c(C(=O)NCc3cccc(F)c3)cc2C1 (centres undefined)	1.04	-8.04
Cc1nc(O)c2nnn(C[C@H]3CCCN3C(=O)C(C)(C)C)c2n1	5.78	-7.47
Cc1nc(C)n(C2CCCN(C(=O)c3csc(C(C)C)n3)C2)n1 (centres undefined)	7.62	4.53
c1cnn(Cc2cn3c(n2)CN(Cc2nccs2)CC3)c1	-2.35	-23.5
COCCN1CCC2(CCN(Cc3nccs3)CC2)C1=O	3.12	-8.73
Cc1nc(C)c(C(=O)NCCNC(=O)c2ccc(F)cc2F)s1	-2.04	-16
COc1ncc(CN2CC[C@@](C)(O)[C@H](Oc3cccc(F)c3)C2)cn1	6.63	13
O=C(CCCOc1ccccc1Cl)N1CCCC(n2cncn2)C1 (centres undefined)	-3.9	19.3
